{
  "source": "PubChem BioAssay AID1508600",
  "about": "(Functional Genomics Laboratory (NCATS/FGL), 2020)",
  "note": "The whole screen tested about 53,000 sequences, of which about 3,700 (7%) were called active. This is one part of a sample in which actives are shown more often than they occur. Unmarked numbers belong to inactive results.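 The calls were made as follows: active = gene knockdowns whose robust z-score for IL-1 alpha signal is at least 2 or at most -2, so actives lie on both sides; inactive = the rest.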",
  "data": [
    {"experiment": "Components of the Cytosolic LPS Sensing Pathway: Gene Identification via Genome-wide siRNA Screen", "settings": "RAW264.7 macrophages, IL-1a HTRF, actives lie on both sides, screened at 100 nM (by protocol), cells primed 5 h with Pam3CSK4 first", "from_the_text": "Non-canonical inflammasome activation by cytosolic LPS is a critical component of the host response to Gram-negative bacterial infection, however we lack a comprehensive understanding of the cellular processes that control this pathway. Here we describe a genome-wide siRNA screen to identify genes regulating the mouse macrophage IL-1 alpha response to cytosolic LPS.\nRAW264.7 cells were maintained in complete DMEM media, comprising DMEM with 4.5 g/L glucose, 10% FBS (Gemini Bio-Products, West Sacramento, CA), 2 mM Glutamine (Lonza) and 20 mM HEPES (Lonza), hereafter complete DMEM.\nThe RNAi screen was conducted in 384-well format using the Ambion Silencer Mouse Genome siRNA Library (#4391425), which consists of three unique, nonoverlapping, nonpooled siRNAs for each of 17,000 gene targets. siRNA reagents ([…]) were stamped into 384-well white flat-bottom microplates (Corning, 3570) using a Velocity11 VPrep liquid handling system (Agilent) integrated into a BioCel robotic platform (Agilent) in columns 1-22, leaving columns 23-24 empty for negative (Ambion, Negative control #1) and positive (mouse Casp4) controls, respectively. The median value of each plate's negative control column was used to normalize sample wells, and the positive control was used to assess transfection efficiency and assay performance.\nLipofectamine RNAiMAX Transfection Reagent ([…]; Invitrogen) was added in […] serum-free, antibiotic-free media to plate wells using a Thermo Scientific Matrix WellMate and Microplate Stacker. Plates were incubated for 45 min at room temperature to allow for the sufficient formation of siRNA-lipid complexes. Cells were seeded at a density of 1x10^4 cells per well in 20 microL media containing 20% (vol/vol) FBS without antibiotics. The final concentration of siRNA in each well was 100 nM. Cells were cultured for 48h at 37 degrees C in 5% CO2 before addition of […] of TLR ligand Pam3CSK4 for 5 hours. The medium was then removed, replaced with […] growth media and cell were transfected with […] of LipidA and TransIT-TKO (Mirus) for 24 hour. At the end of the LipidA treatment, […] of supernatant was transferred to a 384 Greiner Bio-one non-binding low volume plate and […] of IL-1a HTRF reagent (Cisbio, 62MIL1APEH) was added and incubated at room temperature overnight. The plates were read on an EnVision plate reader (PerkinElmer). Cell viability was measured by adding 20ul Cell Titer Glo to the original plate and running a luminescence read on the EnVision. The quantified IL-1a signal for each siRNA gene-targeted well was divided by the median of the negative control wells and multiplied by 100 to achieve a negative control normalized value for each well/siRNA. This normalized value was then used to generate a robust z-score by first taking the log of each value and then by subtracting the median and dividing by the […].", "values": [
      {"sequence": "GGCGAGUUUAUAGAAGAAATT against Phf19", "z-score": 1.35},
      {"sequence": "UCAUUAGUAUCCUCCGUAUTT against Olfr919", "z-score": 0.27},
      {"sequence": "GGAACAAAAACCAUUGUGATT against Gng7", "z-score": -1.49},
      {"sequence": "GGUGGAGUGAUACGAAGAGTT against Radx", "z-score": 1.21},
      {"sequence": "GGCGGACAGAAAUUAUAGATT against Tnpo3", "z-score": "3.19 (active)"},
      {"sequence": "GGCAAGUGCCCAAGUUUGUTT against Ifi35", "z-score": 1.08},
      {"sequence": "GGAAUCCUCUAAAUGACCUTT against Vmn1r174", "z-score": -1.49},
      {"sequence": "GCUGUUAGACCUCUUGAUUTT against Olfr1164", "z-score": 0.0632},
      {"sequence": "GGAACAAGGAUGUAAAAUUTT against Olfr1090", "z-score": -0.751},
      {"sequence": "CGGAUAUGAAUUUUUUGCUTT against Ppp1cb", "z-score": 0.116},
      {"sequence": "GGCAGAACGGAAUAAAAUGTT against Stag2", "z-score": "-3.03 (active)"},
      {"sequence": "GGUAUUCUUCCUCCAUGGGTT against Olfr638", "z-score": "-3.22 (active)"},
      {"sequence": "CGAGCAAGCUUCUACAUACTT against AI182371", "z-score": 0.438},
      {"sequence": "GGAGUUUCUGGAAUGCAGGTT against Sec22c", "z-score": 0.741},
      {"sequence": "CGCUGAAAUGGUGAAUAAATT against Recql", "z-score": -0.0529},
      {"sequence": "GGAGUCUGUGAACAAUCUCTT against Mx2", "z-score": 0.0232},
      {"sequence": "UGAAUCACCACCCGGAAUGTT against Pcbd2", "z-score": 0.41},
      {"sequence": "GGAGCUCAAACAGGAGAACTT against Lhfpl4", "z-score": 0.383},
      {"sequence": "GUUACAGUAUUCUAUGGGATT against Olfr1080", "z-score": 0.508},
      {"sequence": "GGUGAAUUCAACUCUCUAATT against Decr1", "z-score": "2.43 (active)"},
      {"sequence": "GGAAUUUUGGUAGGUUUUATT against Tlcd4", "z-score": 1.36},
      {"sequence": "GCAGGAUUCAAAGAUCUAATT against Kbtbd8", "z-score": -0.587},
      {"sequence": "GGACCAUGUGAUAAUAUCGTT against Als2", "z-score": -0.599},
      {"sequence": "GGACUUCUCUGGGACUUCATT against Syt9", "z-score": 0.406},
      {"sequence": "GGAAUUGACUUUAAGACAATT against Boll", "z-score": -0.413},
      {"sequence": "GGAUUCGUAAACUUCAGAUTT against Igf2bp3", "z-score": "3.41 (active)"},
      {"sequence": "GCUACCCAUGAGCUUUCGATT against S100a3", "z-score": 0.495},
      {"sequence": "GGGUUAAAGCGGUUUACUUTT against Kcng3", "z-score": "2.72 (active)"},
      {"sequence": "GGUGAAAGUACUGAGGAAGTT against Rlim", "z-score": "2.45 (active)"},
      {"sequence": "CCUGAAAAAAUUUAUCGCCTT against Pcgf3", "z-score": -0.363}
    ]}
  ]
}
